# Test results as given in paper PMC7819943, “Rice protein-binding microarrays: a tool to detect cis-acting elements near promoter regions in rice”.
# The full ranking holds about 35,000 sequences; the median of “fluorescence intensity (a.u.)” is about 10,000, and the highest 2% start at about 52,000. Shown is part of a subset that was picked to be rich in the highest values.
# Target: T1, OsWOX13 (Oryza sativa, UniProt Q5QMM3 1-267)
# T1 sequence: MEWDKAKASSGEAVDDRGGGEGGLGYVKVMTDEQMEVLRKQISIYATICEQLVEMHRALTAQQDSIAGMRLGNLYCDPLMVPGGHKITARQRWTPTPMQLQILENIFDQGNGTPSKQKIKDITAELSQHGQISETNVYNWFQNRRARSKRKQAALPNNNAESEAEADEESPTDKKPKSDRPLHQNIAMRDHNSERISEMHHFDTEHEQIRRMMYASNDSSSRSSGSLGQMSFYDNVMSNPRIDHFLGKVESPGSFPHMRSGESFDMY
# Assay: protein-binding microarray (RPBM); PBS, 2% BSA, 51.3 ng/ul salmon testes DNA, 50 uM zinc acetate, 200 nM TF, 25 C, 1 h; high values mean tight binding
# Conditions: protein: recombinant; tags: N-terminal polyhistidine and DsRed monomer fusion (pET32a); label: CyDye5-dUTP incorporated in the synthesized complementary strand; 3' TTTTT single-stranded linker to array surface; dsDNA, one strand shown
# Procedure, shortened: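 Per-feature fluorescence intensity (arbitrary units), read on an Axon 4000B scanner, is the binding signal. Transcription factors carrying an N-terminal polyhistidine tag and DsRed fusion were expressed in E. coli BL21-CodonPlus and purified on Ni–NTA. A custom Agilent array, made double-stranded by primer extension with Cy5-dUTP and blocked with 2% BSA, was incubated with 200 nM protein in PBS, 2% BSA, salmon testes DNA and 50 µM zinc acetate at 25 °C for 1 h and then washed.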
row,Sequence,binding signal
1,CTTATTAGCACATGATTAATTAATTATTAACTATTATAAACGGAGTCACCTAGTGCAG,19500 fluorescence intensity (a.u.)
2,CCCTAATCCCATTTAATCAGCACAGCTTCTTAATTACTCCCGGAGTCACCTAGTGCAG,6810 fluorescence intensity (a.u.)
3,AAGATTGGGCTGTTCATTAATCAAATTATTCTATGTGTCTCGGAGTCACCTAGTGCAG,11900 fluorescence intensity (a.u.)
4,AGCTAATTTATGCATGCATGGATTCCGATGGAGGAGCTGTCGGAGTCACCTAGTGCAG,19400 fluorescence intensity (a.u.)
5,AACACATTGGATTGATTGATCTGTCGCGGAACAGATTGACCGGAGTCACCTAGTGCAG,52300 fluorescence intensity (a.u.)
6,CTGTATATTGATTGATTGGTTATTCGCAAGAAACATGACTCGGAGTCACCTAGTGCAG,65100 fluorescence intensity (a.u.)
7,CCATTACGTGATCACAGATTGATCAAGAAATGCTTGACGACGGAGTCACCTAGTGCAG,19600 fluorescence intensity (a.u.)
8,CTAATCAAAATGTAATTAACTCATTTATATATTACGGAAACGGAGTCACCTAGTGCAG,21800 fluorescence intensity (a.u.)
9,CACTTAACTTAATTAGTTAATTATTGCTCTATTTTCTCTGCGGAGTCACCTAGTGCAG,60500 fluorescence intensity (a.u.)
10,AATAATTTGGTTAGTTATTGTTAAGGAGAAATTTGATTCCCGGAGTCACCTAGTGCAG,12500 fluorescence intensity (a.u.)
11,CAGAAACTGAAATACCAATTGATTCTTCCAATTCCCTGAACGGAGTCACCTAGTGCAG,6740 fluorescence intensity (a.u.)
12,TCCATAATTAGCAGCTGATTACTGTAGTATTACTGTAGCACGGAGTCACCTAGTGCAG,60800 fluorescence intensity (a.u.)
13,TAAACCAATTACAATGATTATTTTCAACCGACCACCGATTCGGAGTCACCTAGTGCAG,23300 fluorescence intensity (a.u.)
14,AATAACTGATAAAAGATATATGATTTTGGAGAAATGTGTGCGGAGTCACCTAGTGCAG,26100 fluorescence intensity (a.u.)
15,TGTGAAAATGGATAATTAAGGGATCCCAAAGACCCATAAGCGGAGTCACCTAGTGCAG,10800 fluorescence intensity (a.u.)
16,TCAAATAATTTCGGTCAGAAATTTCCGAAATTTTGGTAATCGGAGTCACCTAGTGCAG,7080 fluorescence intensity (a.u.)
17,CTAAATTATACGGAGATGATAATGTAGTTACAGTGCAGTTCGGAGTCACCTAGTGCAG,21900 fluorescence intensity (a.u.)
18,TTAACAATTGAAAGATCATCTCATTGGTTAATTTATTTGGCGGAGTCACCTAGTGCAG,6220 fluorescence intensity (a.u.)
19,GCTAATCATAGACTAATTAGGCTTAAAAGATTTGTCTCGCCGGAGTCACCTAGTGCAG,37200 fluorescence intensity (a.u.)
20,ACTCATGCTTACTTGATTGATAGTGGAAGAACCTTTTCTTCGGAGTCACCTAGTGCAG,28200 fluorescence intensity (a.u.)
21,TTATTAGATTGACTATAGATAAATTAGATAAATTGGAGTTCGGAGTCACCTAGTGCAG,53600 fluorescence intensity (a.u.)

row,Sequence,binding signal
1,CTTAATTTAGAGTTGATTTTGGAGTTTCTTTTATCGTAGTCGGAGTCACCTAGTGCAG,39500 fluorescence intensity (a.u.)
2,GATGGTCTATTAGTCCGTGATTAATTAAGTATTAGCTATTCGGAGTCACCTAGTGCAG,8910 fluorescence intensity (a.u.)
3,TTATGATTTAATTAGCGATTAATTATCCTAATTAGTGATTCGGAGTCACCTAGTGCAG,62200 fluorescence intensity (a.u.)
4,TCGTAAATTAATTATTAATAATATACTAATGGTATCCCCACGGAGTCACCTAGTGCAG,53900 fluorescence intensity (a.u.)
5,AATCCATAATTAGAGAATGTTTACTGTAGCATCACATAGGCGGAGTCACCTAGTGCAG,15900 fluorescence intensity (a.u.)
6,CTGAAATTGAAGTTAAATGCTACTAGTAATAATTGTACTACGGAGTCACCTAGTGCAG,30100 fluorescence intensity (a.u.)
7,ACAAATTGCCAACTCATGAAAGTGATCGATGATGGGCTTACGGAGTCACCTAGTGCAG,15700 fluorescence intensity (a.u.)
8,TTACTCGTCAATCCACCGATTACAGCTATCTCAAACGGAGCGGAGTCACCTAGTGCAG,8630 fluorescence intensity (a.u.)
9,GTAATAATTGATTGGTTCAGAAATTAATCACTAATTGTCCCGGAGTCACCTAGTGCAG,65000 fluorescence intensity (a.u.)
10,GATTTAAACTGAAACGAACAGATTCTTTGTTCTTTGCATACGGAGTCACCTAGTGCAG,9800 fluorescence intensity (a.u.)
11,TATTGATTAAACATAATGGTCTCACAATATTTTAGTTACCCGGAGTCACCTAGTGCAG,27300 fluorescence intensity (a.u.)
12,GGAGAGCAATCAAGCGAAATTGACACGTGTCACGGCAGTGCGGAGTCACCTAGTGCAG,30300 fluorescence intensity (a.u.)
13,TTGATTAGATGCGCTGTGTGGCTTCTTGTTCAGTGACAGGCGGAGTCACCTAGTGCAG,32400 fluorescence intensity (a.u.)
14,AGTTTTCAAAATTTGACTTTAAAATTTAAATCTTAAATCACGGAGTCACCTAGTGCAG,3970 fluorescence intensity (a.u.)
15,AATAGATAGATTGATACCACCACTTAACTATACTAATGCTCGGAGTCACCTAGTGCAG,63700 fluorescence intensity (a.u.)
16,TATGATTTGTCTACGTTACAAACATAAACCTTTTCTTCTCCGGAGTCACCTAGTGCAG,11400 fluorescence intensity (a.u.)
17,TCGACTTCTGATTGATGTCAGTAATGGTGTACCAGTGCTGCGGAGTCACCTAGTGCAG,41200 fluorescence intensity (a.u.)
18,CCTAATTAATCCGTCATTAGCAAATGTTTATTGTAGCACCCGGAGTCACCTAGTGCAG,41300 fluorescence intensity (a.u.)
19,TTAATTAACGCGATTAATTAGCCGCAAATCTCAATCCAGGCGGAGTCACCTAGTGCAG,53200 fluorescence intensity (a.u.)
20,ATGATTACTAAAACTGTACTTAAAGGCAATGGTTTCTGTACGGAGTCACCTAGTGCAG,13900 fluorescence intensity (a.u.)
21,TAATTTTCTGAGTGATCAAATAATTGACCATAATTTTCCACGGAGTCACCTAGTGCAG,8420 fluorescence intensity (a.u.)
